Rows were chosen to be rich in hits. Some 2.8% of all compounds tested hit in one or more screens of this group.
bovine MsrA act: bovine MsrA enzyme activators, primary screen, biochemical, absorbance, HTS | Methionine sulfoxide reductase A (Bos taurus) | purified bovine MsrA, absorbance read-out | activation, % at 10.6 µM | hit rate 0.3% among 360,000; in the data active = activation above about 7.5%;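 note: 0% = vehicle and 100% = reference activator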
rCAG binder: binders of r(CAG) RNA repeats, primary screen, biochemical, fluorescence; r(CAG) RNA repeat, TO-PRO-1 dye displacement fluorescence; inhibition, % at 3 µM; hit rate 1.3% among 370,000; AID 651821, 2012;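 active = inhibition above the plate cutoff, the mean of all test compounds on that plate plus 3 SD, cut at about 35% in these data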;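 note: 0% = DMSO alone and 100% = 100 µM mitoxantrone as full dye displacement; higher means more dye released from RNA so lower well fluorescence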
HGIII-sPLA2 inh: human group III sPLA2 inhibitors, primary screen, biochemical, QFRET, BODIPY PC-A2 liposome substrate | Group 3 secretory phospholipase A2 (Homo sapiens), Q9NZ20 | QFRET BODIPY PC-A2 liposome hydrolysis, fluorescence | inhibition, % at 12.2 µM | hit rate 0.56% among 370,000 | AID 743126, 2013;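 active = inhibition above mean plus 3 SD of compounds lying within the high and low control bounds, cut at about 19% in these data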;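 note: 0% = median of test compound wells and 100% = no enzyme DMSO wells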
Target sequence (Q9NZ20 whole entry, looked up): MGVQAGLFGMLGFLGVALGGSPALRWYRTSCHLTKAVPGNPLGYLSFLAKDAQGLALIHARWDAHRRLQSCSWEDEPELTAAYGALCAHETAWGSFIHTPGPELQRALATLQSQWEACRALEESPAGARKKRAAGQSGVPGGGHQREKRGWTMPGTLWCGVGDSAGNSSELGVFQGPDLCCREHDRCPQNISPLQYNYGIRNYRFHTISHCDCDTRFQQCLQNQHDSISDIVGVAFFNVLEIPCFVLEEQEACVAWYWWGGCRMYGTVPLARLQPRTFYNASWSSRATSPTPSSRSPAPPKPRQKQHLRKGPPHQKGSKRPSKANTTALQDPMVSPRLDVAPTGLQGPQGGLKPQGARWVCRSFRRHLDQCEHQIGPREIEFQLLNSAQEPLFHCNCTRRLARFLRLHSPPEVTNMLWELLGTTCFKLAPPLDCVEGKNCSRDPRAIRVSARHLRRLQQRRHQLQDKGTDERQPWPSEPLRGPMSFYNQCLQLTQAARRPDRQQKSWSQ
MsrA inhibitor: bovine MsrA enzyme inhibitors, primary screen, biochemical, absorbance, HTS. inhibition, % at 15.5 µM. purified bovine MsrA, absorbance read-out. hit rate 0.75% among 360,000. AID 651718, 2012; in the data active = inhibition above about 4.5%;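 note: 0% = vehicle wells with enzyme and 100% = reference inhibitor wells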
rCAG bind conf: small molecules binding CAG repeat RNA – biochemical, fluorescence, confirmation. shares compounds with rCAG binder. r(CAG) RNA repeat, TO-PRO-1 dye displacement fluorescence. inhibition, % at 3 µM. hit rate 70% among 4,300;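 active = inhibition above a per-plate cutoff, the mean inhibition of sample wells plus 3 SD, cut at about 35% in these data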;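 note: loss of TO-PRO-1 fluorescence as compound displaces dye from 1x1 AA loop RNA; 0% = DMSO only wells and 100% = 100 µM mitoxantrone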
dCAG dye counter: displacement of TO-PRO-1 from CAG DNA duplex, counter-screen for rCAG RNA repeat binder project, biochemical, fluorescence, TO-PRO-1 dye, d(CAG) DNA oligo | AID 652068, 2013 | shares compounds with rCAG binder | hit rate 94% among 4,300 | inhibition, % at 3 µM | d(CAG) DNA oligo TO-PRO-1 dye displacement;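 active = inhibition above its plate's cutoff, the mean test-well inhibition plus 3 SD, cut at about 4.8% in these data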;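 note: 0% = DNA dye mix with DMSO and 100% = 100 µM mitoxantrone; hits displace the dye from DNA and so lower well fluorescence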
DNA CAG DR: inhibitors of DNA CAG/GTC TO-PRO-1 complex, dose response, counter-screen for rCAG RNA repeat binder project, biochemical, fluorescence, TO-PRO-1 dye; hit rate 20% among 250; shares compounds with rCAG binder; AID 686960, 2013; IC50, µM; DNA CAG/GTC duplex TO-PRO-1 dye displacement fluorescence; in the data active = IC50 below about 10 µM
sPLA2 confirm: human group III sPLA2 inhibitors, confirmation, biochemical, QFRET, triplicate. hit rate 34% among 2,000. inhibition, % at 12.2 µM. shares compounds with HGIII-sPLA2 inh. recombinant hGIII-sPLA2, BODIPY PC-A2 QFRET fluorescence;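 active = mean inhibition across triplicates above the hit cutoff set in the earlier primary screen, cut at about 19% in these data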;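 note: 0% = enzyme with DMSO and 100% = DMSO wells lacking enzyme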
BODIPY interf: 535nm fluorescence optical interference, confirmation, artefact control for HGIII-sPLA2 inhibitor project, biochemical, QFRET; shares compounds with HGIII-sPLA2 inh; BODIPY FL product fluorescence interference; inhibition, % at 12.2 µM; hit rate 8.5% among 2,000; AID 743282, 2014;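 active = average inhibition above the solvent-only control mean plus 3 SD, cut at about 6% in these data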;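 note: 0% = DMSO with substrate plus product and 100% = DMSO with substrate alone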
An asterisk follows results filed as active; / = not tested or not shown; ! = not active in a repeat.

SMILES	bovine MsrA act	rCAG binder	HGIII-sPLA2 inh	MsrA inhibitor	rCAG bind conf	dCAG dye counter	others
CC1(C)CC(=O)C=C(Nc2ccc(O)c(C(=O)O)c2)C1	-8.2	16.0	-7.9	0.7	/	/
CC1CCCCC1NC(=O)COC(=O)c1c2c(nc3ccccc13)/C(=C/c1ccco1)CC2 (stereo not drawn)	-1.5	53.0*	5.6	0.2	51.2*	28.5*
Cc1cc(=O)oc2cc(OCC(=O)NCC3CCC(C(=O)O)CC3)ccc12 (stereo not drawn)	-1.1	0.0	1.9	1.3	/	/
COc1cccc([C@@H]2CC=C(C(=O)O)[C@H](c3ccccc3F)N2S(=O)(=O)c2ccc(C)cc2)c1	0.4	40.8*	-12.0	0.5	37.3*	9.0*
CCn1c(-c2cccs2)nc2ccccc21	2.6	-0.3	4.8	1.9	/	/
CN(Cc1ccccc1)C(=O)c1csc([C@H]2C[C@H](O)[C@@H](CO)O2)n1	-1.1	-0.9	1.3	-0.8	/	/
N=C1/C(=C\c2ccc(SCc3ccccc3)o2)C(=O)N=C2SC=NN12	-5.5	28.8	-9.0	0.4	/	/
CCc1nnc(NS(=O)(=O)c2ccc(N=Cc3c(C)[nH]n(-c4ccc(Cl)cc4)c3=O)cc2)s1	-3.2	48.6*	-10.8	1.1	83.7*	58.7*
Clc1cccc(-c2nc3ccc(Br)cn3c2Cc2ccccc2)c1	-0.3	49.5*	-25.8	0.2	13.4	4.3
Cc1cc(Cl)c(OCCCn2cncn2)c(Br)c1	-3.3	-5.7	0.5	-0.8	/	/
COc1ccc(-c2noc(CNS(=O)(=O)c3ccccc3)n2)cc1	-1.4	3.7	-7.8	-0.5	/	/
CCCS(=O)(=O)NC(=O)C1(C)CCN(C(=O)Cc2ccc(OC)cc2)C1 (stereo not drawn)	-5.5	3.0	1.2	-0.2	/	/
O=[N+]([O-])c1ccc(O)c(/C=N/NC(=S)Nc2ccc(Cl)cc2Cl)c1	-3.7	45.8*	39.7*	1.0	88.9*	64.2*	sPLA2 confirm=30.6*;BODIPY interf=19.8*
N#CC1=C(S)N(c2ccccc2)C(c2ccc(-c3ccc(Cl)c(Cl)c3)o2)NC1=O (stereo not drawn)	-5.1	84.3*	-16.3	4.1	91.3*	78.5*
CC1(C(=O)NS(=O)(=O)Cc2ccccc2)CCN1C(=O)C1(c2ccc(Cl)cc2)CCC1 (stereo not drawn)	-0.4	40.9*	-12.6	0.1	29.9	6.7*
COc1cc(/C=C2/C(=O)NN(c3cccc(Cl)c3)C2=O)cc(OC)c1O	-4.3	49.9*	-12.7	1.0	13.5	6.8*
O=C(N=Nc1c(O)[nH]c2ccc([N+](=O)[O-])cc12)c1ccccc1[N+](=O)[O-]	-1.6	16.7	-6.5	2.2	/	/
CN(C)S(=O)(=O)c1cccc(NC(=S)NNC(=O)c2cc3ccccc3cc2O)c1	0.6	87.1*	37.1*	1.1	86.0*	56.5*	sPLA2 confirm=35.9*;BODIPY interf=13.2*
CC1(C)OC(=O)C(=NNc2ccccc2)C(=O)O1	-7.5	-0.1	12.3	4.0	/	/
COc1ccc2oc(=O)c(-c3csc(Nc4cccc(O)c4)n3)cc2c1	-2.2	22.7	-18.2	1.0	/	/
Cc1c(C(=O)NNC(=S)Nc2ccc(S(N)(=O)=O)cc2)oc2ccccc12	2.2	52.3*	6.8	1.9	31.7	11.0*
CCOC(=O)C1=C(C)N=c2s/c(=C\c3ccc(O)c([N+](=O)[O-])c3)c(=O)n2C1c1ccccc1OC (stereo not drawn)	-1.7	51.6*	-8.3	-0.1	87.8*	64.4*
COc1cccc([C@@H]2CC=C(C(=O)O)[C@H](c3ccc(C)cc3)N2S(=O)(=O)c2ccc(C)cc2)c1	-3.0	30.0	-1.3	2.2	/	/
CC(=O)c1ccc(-n2c(C)c(C(C)=O)c3cc(O)ccc32)cc1	-3.3	-4.6	11.2	1.0	/	/
CCOC(=O)C1CCN(C(=O)c2ccc(C)o2)CC1	-3.8	3.8	1.7	-0.4	/	/
SMILES	bovine MsrA act	rCAG binder	HGIII-sPLA2 inh	MsrA inhibitor	rCAG bind conf	dCAG dye counter	others
CCOC(=O)N1CCC(N2CCCC(C(=O)c3ccccc3OC)C2)CC1 (stereo not drawn)	-1.5	1.6	2.7	0.6	/	/
COc1ccc([C@@H]2CC=C(C(=O)O)[C@H](c3ccc(C)cc3)N2S(=O)(=O)c2ccc(C)cc2)cc1OC	-0.8	39.8*	1.7	1.3	36.5*	7.8*
CCOc1cc(/C=C2\C(=N)N3N=C(N4CCCCC4)SC3=NC2=O)ccc1OC(=O)c1ccco1	-0.1	29.8	-6.3	-0.3	/	/
CCCCC(=O)Nc1nnc(SCC(=O)N2CCN(c3ccccc3OC)CC2)s1	1.9	-1.7	0.2	-0.6	/	/
O=C(c1ccccc1NS(=O)(=O)c1ccc(Cl)cc1)N1CCc2ccccc21	-4.3	47.1*	-24.5	0.4	60.9*	15.2*
O=[N+]([O-])c1cc(S(=O)(=O)Nc2ccccc2)ccc1NCc1ccccc1	1.0	7.0	-23.1	0.2	/	/
COc1ccc(NS(=O)(=O)c2cccc(C(=O)Nc3ccccc3C(=O)O)c2)cc1	-3.7	66.4*	-33.5	-0.6	51.9*	19.8*
CCCCOc1ccc(-c2n[nH]c(=S)n2Cc2ccccc2)cc1	-1.6	2.6	3.7	0.5	/	/
COC(=O)c1ccccc1NCc1cc(=O)oc2cc(O)c(O)cc12	-4.0	36.3*	12.6	2.9	52.1*	22.8*
Cc1cc(NS(=O)(=O)c2ccc(NC(=O)CSc3nnc(-c4ccc(Cl)cc4)n3Cc3ccco3)cc2)nc(C)n1	/	38.5*	-39.6	/	41.0*	14.1*
COc1ccc(NC(=O)CSc2sc3c(O)cc(=O)[nH]c3c2C#N)c(OC)c1	-5.2	62.6*	2.0	1.7	26.9	12.7*

High-throughput results: PubChem BioAssay, The Scripps Research Institute Molecular Screening Center
